{"source": "ChEMBL document CHEMBL3988442", "about": "“University of Dundee, Small-Polar-MMV Screening Library” (2021)", "target": "T1, Methionyl-tRNA synthetase, putative (Leishmania donovani (strain BPK282A1)) (UniProt E9BF75)", "T1 sequence (whole entry)": "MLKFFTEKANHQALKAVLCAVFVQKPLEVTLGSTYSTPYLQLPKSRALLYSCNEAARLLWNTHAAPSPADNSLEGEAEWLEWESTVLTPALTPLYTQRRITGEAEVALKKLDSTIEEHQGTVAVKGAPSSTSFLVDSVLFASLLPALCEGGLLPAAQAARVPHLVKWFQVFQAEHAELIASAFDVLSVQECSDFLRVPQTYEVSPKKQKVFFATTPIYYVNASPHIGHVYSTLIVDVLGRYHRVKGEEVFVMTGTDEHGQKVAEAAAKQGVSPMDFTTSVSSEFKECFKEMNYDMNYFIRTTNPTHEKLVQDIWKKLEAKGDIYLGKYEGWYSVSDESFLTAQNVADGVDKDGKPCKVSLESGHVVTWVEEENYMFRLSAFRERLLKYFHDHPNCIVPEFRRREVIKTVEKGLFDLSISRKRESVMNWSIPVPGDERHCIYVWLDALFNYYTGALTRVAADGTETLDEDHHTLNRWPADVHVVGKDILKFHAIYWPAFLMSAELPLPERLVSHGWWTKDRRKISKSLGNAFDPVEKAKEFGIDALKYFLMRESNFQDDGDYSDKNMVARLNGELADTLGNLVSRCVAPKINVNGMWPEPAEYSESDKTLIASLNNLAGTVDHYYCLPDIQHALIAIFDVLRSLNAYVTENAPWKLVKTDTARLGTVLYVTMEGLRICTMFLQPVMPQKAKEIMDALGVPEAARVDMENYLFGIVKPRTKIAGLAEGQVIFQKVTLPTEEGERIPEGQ", "assay": "Leishmania donovani Methionine tRNA synthetase (LdMetRS):v7. Dose response assay", "format": "functional", "design": "conc 80 nM, time 150 minutes", "data": [{"smiles": "Clc1ccccc1CN1CCc2nc(Nc3ccccc3)ncc2C1", "values": [{"measurement": "PXC50", "setting": "MAX_EFFECT 23.92344498", "value": "< 4"}, {"measurement": "PXC50", "setting": "MAX_EFFECT 25.2285192", "value": "< 4"}]}, {"smiles": "Nc1cc(O)c(Cl)cc1Cl", "values": [{"measurement": "PXC50", "setting": "MAX_EFFECT 7.034220532", "value": "< 3"}, {"measurement": "PXC50", "setting": "MAX_EFFECT 11.44708423", "value": "< 3"}]}, {"smiles": "O=C(CO)N1CCC(F)(F)C2(CCN(c3ccccc3)C2)C1", "note": "(stereo not drawn)", "values": [{"measurement": "PXC50", "setting": "MAX_EFFECT 15.37037037", "value": "< 4"}, {"measurement": "PXC50", "setting": "MAX_EFFECT 18.30985915", "value": "< 4"}]}, {"smiles": "O=C(NCC1CCCCC1)c1cc(=O)c2cc(O)ccc2o1", "values": [{"measurement": "PXC50", "setting": "MAX_EFFECT 0.575815739", "value": "< 4"}, {"measurement": "PXC50", "setting": "MAX_EFFECT 4.306220096", "value": "< 4"}]}, {"smiles": "Cc1nc(NC(CC(C)C)C(=O)O)c2c3c(sc2n1)CCCC3", "note": "(stereo not drawn)", "values": [{"measurement": "PXC50", "setting": "MAX_EFFECT 16.83673469", "value": "< 4"}, {"measurement": "PXC50", "setting": "MAX_EFFECT 16.91919192", "value": "< 4"}]}, {"smiles": "CCOCCN(CCOCC)c1nc(C)nc2sccc12", "values": [{"measurement": "PXC50", "setting": "MAX_EFFECT 12.27154047", "value": "< 4"}, {"measurement": "PXC50", "setting": "MAX_EFFECT 15.66579634", "value": "< 4"}]}, {"smiles": "Cc1nccn1CCCn1cncc1-c1ccc2c(c1)CC(C)N2C", "note": "(stereo not drawn)", "values": [{"measurement": "PXC50", "setting": "MAX_EFFECT 28.57142857", "value": "< 4"}, {"measurement": "PXC50", "setting": "MAX_EFFECT 43.36448598", "value": "< 4"}]}, {"smiles": "Cc1cc2c(N3CCN(CCO)CC3)nc(-c3cccnc3)nc2s1", "values": [{"measurement": "PXC50", "setting": "MAX_EFFECT 11.05527638", "value": "< 4"}, {"measurement": "PXC50", "setting": "MAX_EFFECT 12.53071253", "value": "< 4"}]}, {"smiles": "Cc1cc(C(F)(F)F)nc(CCNc2nc(C)nc3sccc23)n1", "values": [{"measurement": "PXC50", "setting": "MAX_EFFECT 8.838383838", "value": "< 4"}, {"measurement": "PXC50", "setting": "MAX_EFFECT 11.2244898", "value": "< 4"}]}, {"smiles": "CN(C)C(=O)c1ccc2ccc(N3CCN(CC4CC4)CC3)n2c1", "values": [{"measurement": "PXC50", "setting": "MAX_EFFECT 43.08390023", "value": "< 4"}, {"measurement": "PXC50", "setting": "MAX_EFFECT 51.58878505", "value": "< 4"}]}, {"smiles": "FC(F)(F)c1nc(N2CCOCC2)nc2c1CCCCC2", "values": [{"measurement": "PXC50", "setting": "MAX_EFFECT 7.808564232", "value": "< 4"}, {"measurement": "PXC50", "setting": "MAX_EFFECT 8.396946565", "value": "< 4"}]}, {"smiles": "N[C@H](COc1cccc(F)c1Oc1ccc(Cl)cc1)CC1CCCCC1", "values": [{"measurement": "PXC50", "setting": "BOTTOM 8.516712257, HILLSLOPE 1.897669447, MAX_EFFECT 94.20289855, TOP 100.0", "value": 4.49}, {"measurement": "PXC50", "setting": "BOTTOM 8.547488971, HILLSLOPE 2.365761437, MAX_EFFECT 99.14712154, TOP 101.5267465", "value": 4.51}]}, {"smiles": "COCCNc1nc(-c2ccc(C)cc2)cc(C(F)(F)F)n1", "values": [{"measurement": "PXC50", "setting": "MAX_EFFECT 7.978723404", "value": "< 4"}, {"measurement": "PXC50", "setting": "MAX_EFFECT 8.29015544", "value": "< 4"}]}, {"smiles": "NC(=O)c1ccc(Cl)cc1Cl", "values": [{"measurement": "PXC50", "setting": "MAX_EFFECT 4.967602592", "value": "< 3"}, {"measurement": "PXC50", "setting": "MAX_EFFECT 16.92015209", "value": "< 3"}]}, {"smiles": "CC1CCc2c(Cl)cc(Cl)c(O)c2N1", "note": "(stereo not drawn)", "values": [{"measurement": "PXC50", "setting": "MAX_EFFECT 23.76425856", "value": "< 3"}, {"measurement": "PXC50", "setting": "MAX_EFFECT 24.40604752", "value": "< 3"}]}, {"smiles": "OCCN1CCC(F)(F)C2(CCN(c3cnccn3)C2)C1", "note": "(stereo not drawn)", "values": [{"measurement": "PXC50", "setting": "MAX_EFFECT 3.174603175", "value": "< 4"}, {"measurement": "PXC50", "setting": "MAX_EFFECT 14.57943925", "value": "< 4"}]}, {"smiles": "COCCNc1ccc2ncc(-c3ccc4onc(N)c4c3)n2n1", "values": [{"measurement": "PXC50", "setting": "MAX_EFFECT 3.125", "value": "< 4"}, {"measurement": "PXC50", "setting": "MAX_EFFECT 3.947368421", "value": "< 4"}]}, {"smiles": "Nc1noc2ccc(-c3cnc4ccc(NC5CC5)nn34)cc12", "values": [{"measurement": "PXC50", "setting": "MAX_EFFECT 22.39185751", "value": "< 4"}, {"measurement": "PXC50", "setting": "MAX_EFFECT 25.87719298", "value": "< 4"}]}, {"smiles": "O=C(NC1CCCC1)c1ccc2ccc(N3CCCCC3)n2c1", "values": [{"measurement": "PXC50", "setting": "MAX_EFFECT 36.52968037", "value": "< 4"}, {"measurement": "PXC50", "setting": "MAX_EFFECT 39.81132075", "value": "< 4"}]}, {"smiles": "NC(=O)C1CCN(c2cncc(-n3cccn3)n2)CC1", "values": [{"measurement": "PXC50", "setting": "MAX_EFFECT 1.936619718", "value": "< 4"}, {"measurement": "PXC50", "setting": "MAX_EFFECT 4.750593824", "value": "< 4"}]}, {"smiles": "CO[C@H]1[C@@H]2CC[C@H]1CN(c1nc(C)nc3sccc13)C2", "values": [{"measurement": "PXC50", "setting": "MAX_EFFECT 8.838383838", "value": "< 4"}, {"measurement": "PXC50", "setting": "MAX_EFFECT 9.693877551", "value": "< 4"}]}, {"smiles": "Cc1nc(N(C)CC(=O)N2CCCC2)c2c3c(sc2n1)CCCC3", "values": [{"measurement": "PXC50", "setting": "MAX_EFFECT 3.703703704", "value": "< 4"}, {"measurement": "PXC50", "setting": "MAX_EFFECT 3.733333333", "value": "< 4"}]}, {"smiles": "CCN1CCN(c2nc(-c3cccnc3)nc3sc(C)cc23)CC1", "values": [{"measurement": "PXC50", "setting": "MAX_EFFECT 2.18579235", "value": "< 4"}, {"measurement": "PXC50", "setting": "MAX_EFFECT -3.20855615", "value": "< 4"}]}, {"smiles": "CN(C(=O)c1ccc2ccc(N3CCN(S(C)(=O)=O)CC3)n2c1)C1CCCC1", "values": [{"measurement": "PXC50", "setting": "BOTTOM 0.289643944, HILLSLOPE 2.293493597, MAX_EFFECT 58.37320574, TOP 59.73308371", "value": 5.01}, {"measurement": "PXC50", "setting": "BOTTOM 8.176661161, HILLSLOPE 2.054643886, MAX_EFFECT 62.15722121, TOP 64.55497205", "value": 4.82}]}, {"smiles": "CS(=O)(=O)N1CCN(c2ccc3ccc(C(=O)NCCN4CCS(=O)(=O)CC4)cn23)CC1", "values": [{"measurement": "PXC50", "setting": "BOTTOM 1.003127248, HILLSLOPE 2.200420441, MAX_EFFECT 73.49177331, TOP 74.60069177", "value": 4.88}, {"measurement": "PXC50", "setting": "BOTTOM 1.050104582, HILLSLOPE 2.645513549, MAX_EFFECT 70.81339713, TOP 67.22785398", "value": 4.94}]}, {"smiles": "O=C(NC1CCCC1)c1ccc2ccc(N3CCOCC3)n2c1", "values": [{"measurement": "PXC50", "setting": "BOTTOM 3.55073469, HILLSLOPE 1.692539638, MAX_EFFECT 59.05660377, TOP 61.76844647", "value": 4.9}, {"measurement": "PXC50", "setting": "BOTTOM 4.599152337, HILLSLOPE 2.687600256, MAX_EFFECT 55.70776256, TOP 54.83275802", "value": 4.96}]}, {"smiles": "CCn1ncc(-c2cc(C(F)(F)F)nc(N3CCC(N)CC3)n2)c1C", "values": [{"measurement": "PXC50", "setting": "MAX_EFFECT 0.522193211", "value": "< 4"}, {"measurement": "PXC50", "setting": "MAX_EFFECT 1.305483029", "value": "< 4"}]}, {"smiles": "Nc1noc2ccc(-c3cnc4ccc(Cl)nn34)cc12", "values": [{"measurement": "PXC50", "setting": "MAX_EFFECT 1.526717557", "value": "< 4"}, {"measurement": "PXC50", "setting": "MAX_EFFECT 4.824561404", "value": "< 4"}]}, {"smiles": "Cc1nc(O)cc(C2CCN(c3nc(C)nc4sccc34)CC2)n1", "values": [{"measurement": "PXC50", "setting": "MAX_EFFECT 2.659574468", "value": "< 4"}, {"measurement": "PXC50", "setting": "MAX_EFFECT 5.699481865", "value": "< 4"}]}]}
